# Where “and” joins values, the source holds several entries; their conditions need not be identical. Equal values may be shown once. Inconclusive results are not listed. Calls of active or inactive are those of the source. Rule for the calls: active = hit-call score of the fitted dose curve at least 0.9, where 1 is the maximum; inconclusive = response in the unintended direction; inactive = score below 0.9.
# Tests used:
# [1] = biological target: human Leukotriene B4 Receptor 1 (LTB4-BLT1), LTB4R (gene 1241) (UniProt Q15722); assay: NVS_GPCR_hLTB4_BLT1: NovaScreen (NVS) G Protein-Coupled Receptor Assay for human Leukotriene B4 Receptor 1 (LTB4-BLT1) (AID 2283271)
# Sequence of human Leukotriene B4 Receptor 1 (LTB4-BLT1), LTB4R (gene 1241) (Q15722 whole entry, looked up): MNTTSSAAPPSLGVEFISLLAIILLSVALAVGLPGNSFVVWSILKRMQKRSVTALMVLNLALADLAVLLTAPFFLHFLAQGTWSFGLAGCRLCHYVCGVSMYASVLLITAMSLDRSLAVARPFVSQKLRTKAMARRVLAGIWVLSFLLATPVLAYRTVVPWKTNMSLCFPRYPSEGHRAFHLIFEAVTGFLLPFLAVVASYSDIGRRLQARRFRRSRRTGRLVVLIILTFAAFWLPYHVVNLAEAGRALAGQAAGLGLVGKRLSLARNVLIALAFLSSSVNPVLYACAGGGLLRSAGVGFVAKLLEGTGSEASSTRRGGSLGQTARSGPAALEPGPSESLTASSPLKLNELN
# Summary of the method: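 Radioligand displacement binding on receptor extracted from human neutrophils, cell-free, 1 h after dosing; filter-based scintillation counting. Primary screen in duplicate at 25 uM, actives retested in concentration-response up to 50 uM; loss of signal versus DMSO.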
# [2] = biological target: human Opioid Receptor Delta 1 (Opiate D1), OPRD1 (gene 4985) (UniProt P41143); assay: NVS_GPCR_hOpiate_D1: NovaScreen (NVS) G Protein-Coupled Receptor Assay for human Opioid Receptor Delta 1 (Opiate D1) (AID 2283280)
# Sequence of human Opioid Receptor Delta 1 (Opiate D1), OPRD1 (gene 4985) (P41143 whole entry, looked up): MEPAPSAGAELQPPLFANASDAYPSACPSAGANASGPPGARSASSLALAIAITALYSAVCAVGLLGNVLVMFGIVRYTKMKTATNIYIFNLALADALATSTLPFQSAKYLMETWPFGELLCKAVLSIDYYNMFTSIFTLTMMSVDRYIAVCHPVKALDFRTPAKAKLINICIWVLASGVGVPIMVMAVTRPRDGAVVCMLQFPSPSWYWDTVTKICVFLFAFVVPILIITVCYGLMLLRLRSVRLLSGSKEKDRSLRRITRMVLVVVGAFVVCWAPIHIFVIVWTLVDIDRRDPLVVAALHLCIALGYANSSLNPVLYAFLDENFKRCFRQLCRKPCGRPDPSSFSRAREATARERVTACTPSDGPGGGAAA
# Summary of the method: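 Radioligand displacement on membranes from CHO cells expressing the receptor, read by filter scintillation counting 1 h after dosing. Duplicate single-point screen at 25 uM, then concentration series for actives; loss of signal versus DMSO.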
# [3] = biological target: human Neuropeptide Receptor Y1 (NPY1), NPY1R (gene 4886) (UniProt P25929); assay: NVS_GPCR_hNPY1: NovaScreen (NVS) G Protein-Coupled Receptor Assay for human Neuropeptide Receptor Y1 (NPY1) (AID 2283276)
# Sequence of human Neuropeptide Receptor Y1 (NPY1), NPY1R (gene 4886) (P25929 whole entry, looked up): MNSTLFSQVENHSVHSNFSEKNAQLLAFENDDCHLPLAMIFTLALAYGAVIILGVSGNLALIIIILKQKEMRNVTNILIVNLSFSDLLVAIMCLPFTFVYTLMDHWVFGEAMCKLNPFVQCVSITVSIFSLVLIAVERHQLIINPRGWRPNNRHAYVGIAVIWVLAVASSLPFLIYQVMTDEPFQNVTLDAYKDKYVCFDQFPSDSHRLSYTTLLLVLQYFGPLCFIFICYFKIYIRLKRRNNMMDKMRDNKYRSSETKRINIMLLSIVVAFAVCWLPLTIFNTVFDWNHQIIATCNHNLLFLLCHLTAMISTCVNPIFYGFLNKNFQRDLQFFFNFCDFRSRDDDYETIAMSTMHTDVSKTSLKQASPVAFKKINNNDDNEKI
# Summary of the method: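 Cell-free radioligand binding using receptor extracted from SK-N-MC cells, 1 h incubation, filter-based scintillation counting. Primary screen single concentration 25 uM in duplicate; actives followed in concentration series. Loss of bound signal scored versus DMSO.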
# [4] = biological target: human Neurokinin, NK2 Receptor, TACR2 (gene 6865) (UniProt P21452); assay: NVS_GPCR_hNK2: NovaScreen (NVS) G Protein-Coupled Receptor Assay for human Neurokinin, NK2 Receptor (AID 2283278);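 note: actives reduce bound radioligand signal relative to DMSO baseline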
# Sequence of human Neurokinin, NK2 Receptor, TACR2 (gene 6865) (P21452 whole entry, looked up): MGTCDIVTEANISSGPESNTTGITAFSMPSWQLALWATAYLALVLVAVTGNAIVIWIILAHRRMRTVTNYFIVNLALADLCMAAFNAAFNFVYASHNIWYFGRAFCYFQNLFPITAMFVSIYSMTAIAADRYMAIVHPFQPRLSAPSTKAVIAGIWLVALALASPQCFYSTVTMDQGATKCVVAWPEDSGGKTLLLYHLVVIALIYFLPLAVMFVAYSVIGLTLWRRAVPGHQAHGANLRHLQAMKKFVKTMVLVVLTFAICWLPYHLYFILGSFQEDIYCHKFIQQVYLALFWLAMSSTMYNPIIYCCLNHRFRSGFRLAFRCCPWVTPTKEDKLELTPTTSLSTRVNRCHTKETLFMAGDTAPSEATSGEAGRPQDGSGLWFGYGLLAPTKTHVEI
# Summary of the method: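 Filter-based scintillation counting measured radioligand bound to receptor extracted from CHO cells, 4 hours after compound addition. Chemicals screened first at 25 uM in duplicate, with actives retested in concentration series relative to DMSO.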
# [5] = biological target: Muscarinic acetylcholine receptor M3 (Homo sapiens) (UniProt P20309); assay: NVS_GPCR_hM3: NovaScreen (NVS) G Protein-Coupled Receptor Assay for human Muscarinic, M3 Receptor (AID 2283272)
# Sequence of Muscarinic acetylcholine receptor M3 (Homo sapiens) (P20309 whole entry, looked up): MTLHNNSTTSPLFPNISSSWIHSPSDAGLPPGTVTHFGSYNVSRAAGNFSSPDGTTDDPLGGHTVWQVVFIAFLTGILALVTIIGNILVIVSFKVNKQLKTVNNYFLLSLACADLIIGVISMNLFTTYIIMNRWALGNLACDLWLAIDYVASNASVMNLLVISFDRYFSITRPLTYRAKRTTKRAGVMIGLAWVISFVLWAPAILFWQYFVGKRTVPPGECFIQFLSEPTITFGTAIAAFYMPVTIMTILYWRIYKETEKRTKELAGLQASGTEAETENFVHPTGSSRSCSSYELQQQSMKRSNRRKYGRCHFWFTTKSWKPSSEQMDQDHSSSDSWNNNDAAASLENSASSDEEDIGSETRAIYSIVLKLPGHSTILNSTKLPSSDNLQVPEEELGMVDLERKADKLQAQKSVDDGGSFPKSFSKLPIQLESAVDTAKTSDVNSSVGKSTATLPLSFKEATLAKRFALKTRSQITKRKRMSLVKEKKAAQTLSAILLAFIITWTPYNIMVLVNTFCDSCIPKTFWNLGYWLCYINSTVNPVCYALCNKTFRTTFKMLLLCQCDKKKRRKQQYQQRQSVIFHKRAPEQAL
# Summary of the method: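 Radioligand displacement binding on human M3 receptor in CHO-derived membranes, 1 h incubation, filter-based scintillation counting. Primary screen in duplicate at 25 uM; actives followed up in concentration series; loss of signal versus DMSO.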
# [6] = biological target: Muscarinic acetylcholine receptor M2 (Homo sapiens) (UniProt P08172); assay: NVS_GPCR_hM2: NovaScreen (NVS) G Protein-Coupled Receptor Assay for human Muscarinic, M2 Receptor (AID 2283273)
# Sequence of Muscarinic acetylcholine receptor M2 (Homo sapiens) (P08172 whole entry, looked up): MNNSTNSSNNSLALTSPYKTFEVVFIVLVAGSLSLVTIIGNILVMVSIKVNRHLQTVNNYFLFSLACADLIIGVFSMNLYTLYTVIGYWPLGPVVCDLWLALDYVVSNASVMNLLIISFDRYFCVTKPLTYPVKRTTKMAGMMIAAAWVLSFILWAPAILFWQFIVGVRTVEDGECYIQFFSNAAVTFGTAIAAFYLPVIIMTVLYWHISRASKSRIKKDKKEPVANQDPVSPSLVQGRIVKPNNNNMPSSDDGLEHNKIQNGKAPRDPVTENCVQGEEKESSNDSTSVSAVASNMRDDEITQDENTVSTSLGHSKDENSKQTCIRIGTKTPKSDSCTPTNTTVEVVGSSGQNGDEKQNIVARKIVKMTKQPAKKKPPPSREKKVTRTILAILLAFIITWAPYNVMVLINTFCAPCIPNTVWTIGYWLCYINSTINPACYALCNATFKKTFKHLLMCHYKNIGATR
# Summary of the method: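 Radioligand displacement on human M2 receptor membranes from CHO cells, 1 h incubation, filtration with scintillation counting. Primary screen in duplicate at 25 uM; actives retested in concentration series; loss of signal fitted versus DMSO.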
# [7] = biological target: human Muscarinic, M4 Receptor, CHRM4 (gene 1132) (UniProt P08173); assay: NVS_GPCR_hM4: NovaScreen (NVS) G Protein-Coupled Receptor Assay for human Muscarinic, M4 Receptor (AID 2283274)
# Sequence of human Muscarinic, M4 Receptor, CHRM4 (gene 1132) (P08173 whole entry, looked up): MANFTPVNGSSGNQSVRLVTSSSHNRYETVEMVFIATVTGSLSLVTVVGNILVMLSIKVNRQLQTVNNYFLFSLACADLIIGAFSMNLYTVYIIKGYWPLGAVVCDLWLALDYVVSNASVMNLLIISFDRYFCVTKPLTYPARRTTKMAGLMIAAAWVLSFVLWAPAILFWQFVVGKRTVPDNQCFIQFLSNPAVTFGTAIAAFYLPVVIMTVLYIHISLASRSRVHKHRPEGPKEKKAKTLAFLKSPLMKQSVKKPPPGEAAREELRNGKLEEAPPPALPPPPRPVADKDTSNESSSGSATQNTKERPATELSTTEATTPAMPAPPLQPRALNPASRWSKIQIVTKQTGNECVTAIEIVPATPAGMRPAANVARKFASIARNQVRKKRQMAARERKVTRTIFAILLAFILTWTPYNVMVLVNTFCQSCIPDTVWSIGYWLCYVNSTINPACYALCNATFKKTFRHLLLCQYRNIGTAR
# Summary of the method: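 Cell-free radioligand displacement using CHO-derived human M4 receptor protein, 1 h after dosing; bound radioactivity by filtration and scintillation counting. Primary screen single 25 uM duplicate, actives followed in concentration series.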
# [8] = biological target: human Neurotensin Receptor (NTS), NTSR1 (gene 4923) (UniProt P30989); assay: NVS_GPCR_hNTS: NovaScreen (NVS) G Protein-Coupled Receptor Assay for human Neurotensin Receptor (NTS) (AID 2283279)
# Sequence of human Neurotensin Receptor (NTS), NTSR1 (gene 4923) (P30989 whole entry, looked up): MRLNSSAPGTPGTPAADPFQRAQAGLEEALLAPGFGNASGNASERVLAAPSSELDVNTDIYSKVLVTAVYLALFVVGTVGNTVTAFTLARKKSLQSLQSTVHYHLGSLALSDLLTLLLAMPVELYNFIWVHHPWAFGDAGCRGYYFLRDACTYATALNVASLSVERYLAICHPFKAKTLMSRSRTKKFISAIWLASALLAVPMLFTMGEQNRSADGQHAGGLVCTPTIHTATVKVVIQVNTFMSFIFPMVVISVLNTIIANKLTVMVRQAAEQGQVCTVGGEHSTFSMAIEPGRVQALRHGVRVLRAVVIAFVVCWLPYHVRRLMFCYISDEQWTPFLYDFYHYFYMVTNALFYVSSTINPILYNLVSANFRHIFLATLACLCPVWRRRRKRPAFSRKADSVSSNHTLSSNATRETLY
# Summary of the method: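 Radioligand displacement on human NTSR1 protein from CHO cells, cell-free, 1 h, filter-based scintillation counting. Primary screen at 25 uM in duplicate; hits rerun in concentration-response up to 50 uM.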
# [9] = biological target: Neuropeptide Y receptor type 2 (Homo sapiens) (UniProt P49146); assay: NVS_GPCR_hNPY2: NovaScreen (NVS) G Protein-Coupled Receptor Assay for human Neuropeptide Receptor Y2 (NPY2) (AID 2283277)
# Sequence of Neuropeptide Y receptor type 2 (Homo sapiens) (P49146 whole entry, looked up): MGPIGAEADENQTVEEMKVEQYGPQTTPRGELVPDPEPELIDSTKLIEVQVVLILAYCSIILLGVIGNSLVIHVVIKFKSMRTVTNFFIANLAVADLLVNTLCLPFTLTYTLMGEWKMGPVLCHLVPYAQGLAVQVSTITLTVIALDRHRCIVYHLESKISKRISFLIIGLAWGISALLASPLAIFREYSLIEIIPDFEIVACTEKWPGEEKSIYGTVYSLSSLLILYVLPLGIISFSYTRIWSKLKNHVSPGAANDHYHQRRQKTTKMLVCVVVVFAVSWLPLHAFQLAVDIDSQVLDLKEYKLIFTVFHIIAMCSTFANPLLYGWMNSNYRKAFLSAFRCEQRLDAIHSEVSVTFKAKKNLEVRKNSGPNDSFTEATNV
# Summary of the method: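 Radioligand binding on membranes extracted from SK-N-MC cells, cell-free, read 1 h after dosing by filter-based scintillation counting. Loss of signal vs DMSO. Primary screen in duplicate at 25 uM; actives followed up in concentration-response up to 50 uM.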
# [10] = biological target: human Purinergic Receptor P2Y, P2RY1 (gene 5028) (UniProt P47900); assay: NVS_GPCR_hPY2: NovaScreen (NVS) G Protein-Coupled Receptor Assay for human Purinergic Receptor P2Y (AID 2283281)
# Sequence of human Purinergic Receptor P2Y, P2RY1 (gene 5028) (P47900 whole entry, looked up): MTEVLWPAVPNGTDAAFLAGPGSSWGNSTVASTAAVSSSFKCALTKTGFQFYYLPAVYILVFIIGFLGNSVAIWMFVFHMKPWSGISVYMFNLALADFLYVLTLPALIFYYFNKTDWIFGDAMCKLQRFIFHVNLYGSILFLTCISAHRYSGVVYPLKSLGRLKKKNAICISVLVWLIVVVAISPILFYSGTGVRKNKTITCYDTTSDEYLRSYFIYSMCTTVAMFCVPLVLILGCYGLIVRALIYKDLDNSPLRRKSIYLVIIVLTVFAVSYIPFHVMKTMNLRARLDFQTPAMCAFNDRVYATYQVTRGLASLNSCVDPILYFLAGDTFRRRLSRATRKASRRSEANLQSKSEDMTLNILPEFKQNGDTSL
# Protocol: NVS_GPCR_hPY2 is a biochemical, single-readout assay that uses extracted gene-proteins from U937 in a cell-free assay. Measurements were taken 1 hour after chemical dosing in a 48-well plate.NVS_GPCR_hPY2 is one of one assay component(s) measured or calculated from the NVS_GPCR_hPY2 assay. It is designed to make measurements of radioligand binding, a form of binding reporter, as detected with scintillation counting signals by Filter-based radiodetection technology.Data from the assay component NVS_GPCR_hPY2 was analyzed into 1 assay endpoint. This assay endpoint, NVS_GPCR_hPY2, was analyzed in the positive analysis fitting direction relative to DMSO as the negative control and baseline of activity. […] Furthermore, this assay endpoint can be referred to as a primary readout, because the performed assay has only produced 1 assay endpoint. […]
# Binding assays used specific radioligands (tritiated, iodinated) with non-radioactive competitive displacement ligands in agonist or antagonist protocols (as indicated) and various reference compounds and inhibitors to titrate specific binding to receptors and transporters. Most enzyme assays (CYPs, kinases, phosphatases, proteases, HDACs) used recombinant protein and specific substrates (fluorescence mostly, some colorimetric and radioactive) and inhibitors, followed by a biochemical separation of substrate and product. […]
structure (smiles),measurement,setting,value
O=C(O)C1(C(=O)Nc2ccc(Cl)cc2Cl)CC1,outcome,[1],inactive
O=C(c1ccc(O)cc1O)c1ccc(O)cc1O,AC50,[2],18.5 µM (active)
Cc1nn(C)c(Oc2ccccc2)c1C=NOCc1ccc(C(=O)OC(C)(C)C)cc1,outcome,[3],inactive
same,outcome,[4],inactive
CCCCC(CC)CN1C(=O)C2C3C=CC(C3)C2C1=O (centres undefined),AC50,[5],8.81 µM (active)
same,outcome,[6],inactive
CC(=O)[C@H]1CC[C@H]2[C@@H]3CCC4=CC(=O)CC[C@]4(C)[C@H]3CC[C@]12C,outcome,[6],inactive
same,outcome,[7],inactive
COC(=O)c1ccccc1C(=O)O,outcome,[8],inactive
CC(C)(c1ccc(O)cc1)c1ccc(O)cc1,outcome,[1],inactive
same,outcome,[9],inactive
same,AC50,[2],11.2 µM (active)
S=C(S)NCCNC(=S)S.[Mn+2].[S-]C([S-])=NCCN=C([S-])[S-].[Zn+2],outcome,[6],inactive
same,AC50,[4],117 nM (active) and 135 nM (active) and 170 nM (active)
same,outcome,[2],inactive
CC(C)CCCCCCc1ccc(O)cc1,outcome,[2],inactive
O=C(O)c1ccccc1,outcome,[10],inactive
COC(=O)c1ccc(CNS(C)(=O)=O)cc1S(=O)(=O)NC(=O)Nc1nc(OC)cc(OC)n1,outcome,[8],inactive
C=CCOC(Cn1ccnc1)c1ccc(Cl)cc1Cl (centres undefined),outcome,[1],inactive
same,AC50,[5],5.02 µM (active)
same,AC50,[6],2.67 µM (active)
same,AC50,[7],5.37 µM (active)
same,AC50,[2],4.96 µM (active)
CC(=O)S[C@@H]1CC2=CC(=O)CC[C@]2(C)[C@H]2CC[C@@]3(C)[C@@H](CC[C@@]34CCC(=O)O4)[C@H]12,outcome,[4],inactive
same,AC50,[2],4.42 µM (active)
CCCOC(=O)NCCCN(C)C,outcome,[6],inactive
N[C@@H](Cc1cc(I)c(Oc2ccc(O)c(I)c2)c(I)c1)C(=O)O,outcome,[4],inactive
S=C([S-])NCCNC(=S)[S-].[Mn+2],AC50,[3],13.3 µM (active)
same,outcome,[8],inactive
Oc1ccc(C(c2ccc(O)cc2)C(Cl)(Cl)Cl)cc1,outcome,[1],inactive
same,outcome,[5],inactive
same,AC50,[6],4.96 µM (active)
same,AC50,[7],6.62 µM (active)
same,outcome,[4],inactive
same,AC50,[2],5.12 µM (active)
c1ccc2[nH]c(-c3cscn3)nc2c1,outcome,[8],inactive
CCCN(CCC)c1c([N+](=O)[O-])cc(C(F)(F)F)c(N)c1[N+](=O)[O-],outcome,[8],inactive
CC(C)(C)[C@@H](O)[C@@H](Cc1ccc(Cl)cc1)n1cncn1,outcome,[4],inactive
C[C@]12CC[C@@H]3c4ccc(O)cc4C[C@@H](CCCCCCCCCS(=O)CCCC(F)(F)C(F)(F)F)[C@H]3[C@@H]1CC[C@@H]2O (some centres undefined),outcome,[5],inactive

# — PubChem BioAssay (EPA / NIEHS)
